Screening data from PubChem BioAssay.
Dicer inh = inhibitors of Dicer pre-microRNA processing, primary screen, biochemical, cat-ELCCA, chemiluminescence; Endoribonuclease Dicer (Homo sapiens), Q9UPY3; cat-ELCCA pre-miR-21 Dicer processing; active compounds read high; z-score at 25 µM; 47,000 compounds, 6% hits; AID 1347074, 2019; in the data active = z-score above about 3, passing the limit was not always enough;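 also: higher signal means more uncleaved substrate so more Dicer inhibition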
Large screens that a line does not name were inactive. This is one part of a sample in which hits are shown more often than they occur.

O=[N+]([O-])c1ccc(-n2nccc2C(F)(F)F)cc1	none
Cc1noc(/C=C/c2ccc3c(c2)n(C)c(=O)n3C)c1[N+](=O)[O-]	none
COc1ccccc1NC(=S)Nc1ccccn1	none
CC(=O)Nc1cc2cc([N+](=O)[O-])ccc2oc1=O	none
COc1cccc(-n2c(C3CCCNC3=O)n[nH]c2=S)c1 (centres undefined)	none
Cc1cc(NC(=O)CCSc2nc(-c3ccco3)cc(C(F)(F)F)n2)n(-c2ccccc2)n1	none
CCOc1ccc2c(c1)CN(Cc1ccc(Cl)cc1)CO2	none
CCOC(=O)C1=C(C)NC2=C(C(=O)CC(C)(C)C2)C1c1cccc2ccccc12 (centres undefined)	none
N#CCC(=O)NNC(=S)Nc1cc(C(F)(F)F)cc(C(F)(F)F)c1	none
CCOC(=O)c1ccc(N)cc1	none
CCN(CC)C(=O)n1cnc2cc(C)c(C)cc21	none
CC1(C)CC(=O)C2=C(C1)Nc1ccccc1S2	Dicer inh 4.1
NN1CC(=O)N(c2cccc(C(F)(F)F)c2)CC1=O	none
Cc1csc2c(N3CCN(C(=O)c4ccc(Cl)cc4)CC3)ncnc12	none
Cc1cccc2[nH]c(-c3ccc(N)cc3)nc12	Dicer inh 6.8
CCOC(=O)c1sc2sc(C(=O)OCC)c(-c3ccco3)c2c1N	none
Cn1cccc1C(=O)N/N=C(\N)CSc1ccc(Cl)cc1	none
CSCC(CSC)OC(=O)Nc1ccc(Cl)cc1	none
